The values that follow come from PubChem BioAssay (EPA / NIEHS).

Broadly, the AC50 is the concentration at which the activity in the assay is half-maximal.

Active and inactive are the calls of the source. Rule for the calls: active = hit-call score of the fitted dose curve at least 0.9, where 1 is the maximum; inactive = score below 0.9.

Assay [1] in a line: ATG_NFI_CIS: Attagene CIS-FACTORIAL HepG2 Assay for human Nuclear Factor I (NFI) (AID 2282989). The note with it: HepG2 cis-regulatory reporter, NFI response element transcription; actives raise or lower the signal. In short, it runs like this:
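Transient MRTU transfection of HepG2 → 24 h chemical dosing → total RNA, oligo(dT) RT → PCR, 6-FAM primer extension, HpaI cut → capillary electrophoresis. Endpoint fitted bidirectionally relative to DMSO.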

A short description of assay [2]: ATG_NF_kB_CIS: Attagene CIS-FACTORIAL HepG2 Assay for human Nuclear Factor Kappa B (NF-kB) (AID 2282991). The note with it: HepG2 Attagene cis-factorial NF-kB reporter mRNA; actives raise or lower the signal. In short, it runs like this:
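Endpoint from a 52-component multiplexed HepG2 reporter panel: cis-regulated transcription units transiently transfected, 24 h dosing, reporter mRNA quantified by RT-PCR and capillary electrophoresis, scored as increase or decrease against DMSO.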

Assay [3] is described as follows: ATG_NRF2_ARE_CIS: Attagene CIS-FACTORIAL HepG2 Assay for human Nuclear Factor Erythroid 2 Related Factor 2 (NFR2) response to Antioxidant Response Elements (ARE) (AID 2282992).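 For AC50: reporter mRNA level measured by RT-PCR and capillary electrophoresis fluorescence.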 The note with it: HepG2 Attagene ARE/NRF2 reporter, transcription factor activity; actives raise or lower the signal. In short, it runs like this:
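HepG2 cells transiently transfected with multiplexed cis-regulated reporter transcription units measure endogenous transcription factor activity. Reporter mRNA at 24 h is quantified by RT-PCR, fluorescent labelling and capillary electrophoresis, with bidirectional fitting relative to DMSO.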

Assay [4] can be described thus: ATG_Oct_MLP_CIS: Attagene CIS-FACTORIAL HepG2 Assay for human Octamer-Binding Transcription Factor (Oct) (AID 2282993). The note with it: HepG2 Attagene cis-factorial Oct reporter, mRNA; actives raise or lower the signal. In short, it runs like this: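 Transient MRTU transfection of HepG2 → 24 h compound treatment → RNA isolation, reverse transcription, PCR → 6-FAM primer extension, HpaI digest → capillary electrophoresis. Activity fitted both directions against DMSO.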

In assay [5] the target is Cellular tumor antigen p53 (Homo sapiens) (UniProt P04637). Kind of assay: ATG_p53_CIS: Attagene CIS-FACTORIAL HepG2 Assay for human p53 Transcription Factor (AID 2282994). To be noted: HepG2 p53 cis-element reporter, Attagene mRNA; actives raise or lower the signal. The method in brief:
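HepG2 cells transiently transfected with multiplexed cis-regulated reporter transcription units read endogenous TF activity. After 24 h compound exposure, reporter mRNA was quantified by RT-PCR, fluorescent labelling, HpaI digestion and capillary electrophoresis; bidirectional fits versus DMSO baseline.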

Assay [6] deals with Myc proto-oncogene protein (Homo sapiens) (UniProt P01106). The experiment in a line: ATG_Myc_CIS: Attagene CIS-FACTORIAL HepG2 Assay for human Myelocytomatosis (Myc) Proto-Oncogene Transcription Factor (AID 2282990). The note with it: HepG2, Attagene cis-reporter transcription factor activity; actives raise or lower the signal. In short, it runs like this:
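Cells of the HepG2 human liver line bear multiple cis-driven reporter transcription units. Reporter mRNA after 24 h exposure is reverse-transcribed, amplified, labelled and resolved by capillary electrophoresis, with gain- or loss-of-signal fitting relative to DMSO.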

The nature of assay [7]: BSK_3C_TissueFactor: BioMAP Diversity Plus: 3C Assay for Tissue Factor Biomarker Activity (AID 2282997). To be noted: BioMAP 3C HUVEC, tissue factor biomarker readout; actives raise or lower the signal. The method in brief: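 Values derive from bidirectional curve fitting against DMSO of Tissue Factor ELISA signals, taken 24 h after dosing primary human umbilical vein endothelial cells.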

Assay [8] is described as follows: BSK_3C_uPAR: BioMAP Diversity Plus: 3C Assay for Urokinase-type plasminogen activator receptor (uPAR) Biomarker Activity (AID 2282998). The note with it: BioMAP 3C HUVEC, uPAR biomarker ELISA; actives raise or lower the signal. In short, it runs like this: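 ELISA readout of uPAR on human vascular endothelium (umbilical vein primary cells), taken 24 h after chemical dosing. Increases and decreases are both fitted relative to DMSO vehicle.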
For orientation: In an ELISA, binding on a coated surface is turned into a signal by an enzyme label.

Assay [9] is described as follows: BSK_3C_VCAM1: BioMAP Diversity Plus: 3C Assay for Vascular cell adhesion molecule 1 (VCAM1) Biomarker Activity (AID 2282999). The note with it: BioMAP 3C HUVEC, VCAM1 ELISA, cytokine-stimulated; actives raise or lower the signal. In short, it runs like this:
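Endothelial cells from human umbilical vein are treated with test chemical. At 24 h, VCAM-1 is measured by ELISA, and responses in either direction are fitted relative to DMSO.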

Assay [10] in a line: BSK_4H_Eotaxin3: BioMAP Diversity Plus: 4H Assay for Eotaxin 3 Biomarker Activity (AID 2283000).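 Note: CCL26 protein level quantified by ELISA in parallel with SRB cytotoxicity check.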 To be noted: primary human endothelial cells (HUVEC); actives raise or lower the signal. In short, it runs like this:
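Endothelial primary cells (human umbilical vein) exposed to compound for 24 h. ELISA detection of Eotaxin-3.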

Cellular tumor antigen p53 (Homo sapiens), sequence (P04637 whole entry, looked up): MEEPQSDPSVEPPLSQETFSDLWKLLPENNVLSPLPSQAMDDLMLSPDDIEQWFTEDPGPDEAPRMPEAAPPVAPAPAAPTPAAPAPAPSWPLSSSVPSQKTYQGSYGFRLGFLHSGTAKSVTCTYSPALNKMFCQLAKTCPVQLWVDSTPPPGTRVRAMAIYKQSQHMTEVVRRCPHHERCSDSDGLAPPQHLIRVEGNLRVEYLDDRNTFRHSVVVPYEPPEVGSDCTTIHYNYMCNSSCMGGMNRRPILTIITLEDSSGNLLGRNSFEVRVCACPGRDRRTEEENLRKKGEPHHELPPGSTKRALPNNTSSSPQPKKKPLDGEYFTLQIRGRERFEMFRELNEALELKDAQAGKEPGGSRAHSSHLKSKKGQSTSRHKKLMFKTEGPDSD
Myc proto-oncogene protein (Homo sapiens), sequence (P01106 whole entry, looked up): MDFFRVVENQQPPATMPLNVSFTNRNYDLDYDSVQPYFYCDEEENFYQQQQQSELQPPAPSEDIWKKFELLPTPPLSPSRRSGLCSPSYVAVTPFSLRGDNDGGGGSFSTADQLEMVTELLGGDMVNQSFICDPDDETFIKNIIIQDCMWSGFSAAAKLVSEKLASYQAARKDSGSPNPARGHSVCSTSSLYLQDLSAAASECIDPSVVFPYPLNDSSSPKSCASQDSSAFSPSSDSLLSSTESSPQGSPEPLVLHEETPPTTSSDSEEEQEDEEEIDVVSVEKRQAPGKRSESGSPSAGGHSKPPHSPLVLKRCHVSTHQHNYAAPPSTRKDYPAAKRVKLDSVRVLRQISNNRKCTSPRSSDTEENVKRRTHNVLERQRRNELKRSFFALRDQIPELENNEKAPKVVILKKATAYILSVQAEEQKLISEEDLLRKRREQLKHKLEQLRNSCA

For `C=CC(=O)OCCOCCOCC`, the result in [1], in [4] and in [5] was inactive. In addition, the AC50 in assay [2] was 9.52 µM (active); in assay [3], 26 µM (active).

For `CC1CC(OC(=O)c2ccccc2O)CC(C)(C)C1` (stereo not drawn), the result in assay [1], in [2], in assay [3], in [4] and in assay [5] was inactive.

Consider `COC(C)CCO` (stereo not drawn), for which the compound was classed as inactive in assay [1] and in assay [2]. The AC50 is 63.3 µM (active) in assay [3], 151 µM (active) in assay [4] and 162 µM (active) in assay [5].

Consider `Cc1ccc(C(=O)c2cc(O)c(O)c([N+](=O)[O-])c2)cc1`, for which the compound was called inactive in assay [1], in assay [2], in [3], in assay [4] and in assay [5].

In the case of `CCCCC[Si](OCC)(OCC)OCC`, the compound was classed as inactive in assay [1], in assay [2], in [3] and in assay [4].

Regarding `CCCCOCCOCCSC#N`, the call in assay [1], in assay [2] and in [5] was inactive. Further, the half-maximal activity concentration (AC50) in assay [3] is 16.7 µM (active).

On to `O=C(O)COCCN1CCN(C(c2ccccc2)c2ccc(Cl)cc2)CC1` (stereo not drawn), for which the compound was called inactive in [6] and in assay [4].

`CN1[C@@H]2CC(OC(=O)[C@H](CO)c3ccccc3)C[C@H]1[C@@H]1O[C@@H]12` (stereo partly drawn): the compound was called inactive in [6], in [4] and in assay [5].

On to `CCCCCCCCC`, for which the compound was called inactive in assay [1], in [2], in [3], in assay [4] and in assay [5].

With `O=C[C@@H](O)[C@H](O)[C@H](O)CO`, the outcome in assay [1], in assay [3] and in [4] was inactive.

As to `COc1ccc(Cl)cc1C`, the compound was classed as inactive in assay [1], in assay [3], in [4] and in assay [5].

For the compound `CC(O)C(C)O` (stereo not drawn), the result in assay [1], in assay [3], in assay [4] and in [5] was inactive.

Consider `O=Cc1ccc(Cl)c([N+](=O)[O-])c1`, for which the AC50 in [1] is 160 µM (active); in assay [3], 179 µM (active); in assay [5], 54.5 µM (active). The result in assay [2] was inactive.

For the compound `C=CC(C)(CCC=C(C)C)OC=O` (stereo not drawn), the compound was called inactive in assay [1] and in [4]. The AC50 in assay [3] was 153 µM (active).

Regarding `COC(C(=O)O)c1ccccc1` (stereo not drawn), the compound was called inactive in assay [1], in assay [2], in [3], in assay [4] and in assay [5].

Consider `COc1ccc(O)cc1`, for which the outcome in assay [1], in [2], in assay [3], in assay [4] and in [5] was inactive.

Turning to `O=c1cc(-c2ccccc2)oc2cc(O)cc(O)c12`, the compound was called inactive in assay [1] and in assay [4]. Further, the concentration at half-maximal activity (AC50) in assay [2] is 12.4 µM (active); in assay [3], 2.2 µM (active).

For `O=Nc1ccc(Nc2ccccc2)cc1`, the AC50 in assay [1] is 56.4 µM (active); in [2] it was 12.1 µM (active); in [3], 7.16 µM (active); in assay [4], 33.4 µM (active); in assay [5], 54.3 µM (active).

As for `CC(C)(CO)[N+](=O)[O-]`, the compound was classed as inactive in assay [1], in assay [3] and in assay [4].

With `N#Cc1ccccc1`, the outcome in assay [1], in assay [2], in assay [3], in assay [4] and in [5] was inactive.

In the case of `O=[N+]([O-])c1ccc(C=Cc2ccc([N+](=O)[O-])cc2S(=O)(=O)O)c(S(=O)(=O)O)c1`, the call in assay [1], in [3] and in [4] was inactive.

`O=C(O)c1ccc([N+](=O)[O-])cc1`: the call in assay [1], in assay [2], in [3], in assay [4], in assay [7] and in assay [8] was inactive. The outcome in assay [9] and in assay [10] was inactive.

In the case of `COC(=O)C1=C(C)NC(C)=C(C(=O)OCCN(C)Cc2ccccc2)C1c1cccc([N+](=O)[O-])c1` (stereo not drawn), the call in assay [1] and in assay [3] was inactive.

Turning to `CC(C)c1cccc(O)c1`, the result in assay [1], in assay [3], in assay [4] and in assay [5] was inactive.

Take `Cc1ccc(C(=O)O)o1`: the result in assay [1], in [3] and in assay [4] was inactive.

Turning to `C=C(C)[C@@H]1CC[C@@H](C)C[C@@H]1O`, the call in assay [1], in assay [3], in [4] and in [5] was inactive.

In the case of `O=C(O)c1cn(C2CC2)c2cc(N3CCNCC3)c(F)cc2c1=O`, the result in [6], in [4], in assay [5], in assay [7], in [8] and in assay [9] was inactive. In [10], the result was inactive.

With `O=C1C(c2[nH]c3ccc(S(=O)(=O)O)cc3c2O)=Nc2ccc(S(=O)(=O)O)cc21`, the compound was called inactive in [1], in assay [3], in assay [4] and in assay [5].
